# Assay outcomes from PubChem BioAssay.
# MPTP inh: permeability transition pore inhibition; 360,000 tested, 1.4% active; inhibition, % at 10 µM; isolated mouse mitochondria, Ca2+ swelling absorbance, 30 min;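 active = inhibition of 50% or more, scaled per plate between neutral and stimulator controls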
# CSC inhib: blocks cancer stem cells | 300,000 tested, 1.1% active | inhibition, % at 7.5 µM | cancer stem cell-like cells viability, luminescence | AID 2717; in the data active = inhibition above about 75%; inconclusive = no clear call, values can overlap the other calls; tested in HMLE shEcad cells
# Beta apoptosis: beta cell apoptosis inhibition. INS-1E cytokine-induced death, ATP luminescence, 48 h; percent of positive-control rescue, neutral wells zero. protection from apoptosis, % (no concentration beside the values). 300,000 tested, 0.8% active. AID 435005;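 active = Every replicate reaches about 75%, or at least half do and their mean reaches it too, limit read from the data; inconclusive = At least half of replicates reach the limit but their mean does not; inactive = Under half of replicates reach the limit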;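 also: higher means more ATP so stronger rescue from cytokine killing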
# SKKanGAS inh: blocks kanamycin growth of S. pyogenes SKKanGAS strain; 300,000 tested, 1.3% active; AID 1662; BacTiter-Glo, 6 h; inhibition, % at 7.5 µM;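 active = mean replicate score, as percent of positive control median, at least 50; inconclusive = mean below 50 but one replicate at or above 50; inactive = mean and every replicate below 50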;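 also: strain carries kanamycin resistance gene driven by streptokinase promoter and grows in 40 µg/ml kanamycin; loss of luminescence reflects streptokinase promoter inhibition or plain growth inhibition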
# GRIN3A LBD mod: NR3A (human) ligand-binding domain modulation; NR3A LBD differential scanning fluorimetry, Tm shift; 0% = protein alone, 100% = glycine-bound protein; Tm shift relative to glycine control, % at 25 µM; 340,000 tested, 2.5% active; AID 1259313;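 active = melting temperature shift of at least 10% of the positive control shift, at one fixed dose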
# Mdm2 MdmX PPI: disrupts the human Mdm2-MdmX interaction; O15151+Q00987; SaOS-2 split-luciferase Mdm2/MdmX complementation, luminescence; inhibition, % at 8 µM; 330,000 tested, 3% active; AID 485346;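 active = inhibition of at least 50% at 8 µM in the primary screen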
# Mdm2-MdmX conf: confirmation of human Mdm2/MdmX interaction inhibitors; shares compounds with Mdm2 MdmX PPI; Mdm2-MdmX binding, luminescent assay; inhibition, % at 8 µM; 10,000 tested, 55% active; AID 489028; in the data active = inhibition above about 40%
# Full FLuc ctr: full-length luciferase inhibition in Mdm2/MdmX counter-screen; shares compounds with Mdm2 MdmX PPI; SaOS-2 full-length luciferase counterscreen, luminescence; 6,200 tested, 77% active; AID 504607; inhibition, % at 8 µM;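 active = mean inhibition at 8 µM reaching about 37%, which flags the compound as non-specific, limit read from the data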;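 also: p53-null SaOS-2 cells with luciferase driven by a doxycycline-inducible promoter; compound on cells about two nights before reading with doxycycline added after day one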
# Hits are given with their value; – = inactive; ? = inconclusive; · = no result shown. Rows were chosen to be rich in hits. Some 6.9% of all compounds tested hit in one or more screens of this group.
SMILES,MPTP inh,CSC inhib,Beta apoptosis,SKKanGAS inh,GRIN3A LBD mod,Mdm2 MdmX PPI,others
COc1ccc(Nc2nc(N3CCCCC3)c3ccccc3n2)cc1,–,–,–,–,–,59,Mdm2-MdmX conf=–
CC1CN(c2nc3ccccc3nc2SCC(=O)Nc2ccc(F)cc2)CC(C)O1 (centres undefined),–,–,–,–,–,–,
O=C(CN1c2ccccc2Sc2ccccc21)N/N=C/c1ccc(Cl)cc1,–,–,–,–,11.1,70.5,Mdm2-MdmX conf=–
O=C(c1cccs1)N1N=C(c2ccc(O)cc2)CC1c1ccccc1 (centres undefined),–,–,–,–,–,–,
CC(=O)NC1C(=O)N(Cc2ccccc2)c2ccc(Br)cc21 (centres undefined),–,–,–,–,–,75.0,Mdm2-MdmX conf=42.0;Full FLuc ctr=48.9
Cc1cc(/C=N/NC(=O)c2ccoc2C)cc(C)c1O,–,·,·,·,·,·,
C=CCNc1nc(-c2ccc(O)c(C(N)=O)c2)cs1,–,–,–,–,–,–,
CCOc1ccc2[nH]c3c(N4CCc5ccccc5C4)ncnc3c2c1,–,87,–,51,–,57,Mdm2-MdmX conf=59;Full FLuc ctr=–
Cc1ccc(S(=O)(=O)N2CCC(C(=O)OC(C)C(=O)N(C)c3ccccc3)CC2)cc1C (centres undefined),–,·,–,·,–,–,
O=C(NC1=NCCS1)C1COc2ccccc2O1 (centres undefined),–,·,–,–,–,80.4,Mdm2-MdmX conf=80.7;Full FLuc ctr=–
COc1ccc(NC(=O)CSc2nnc(-c3cccc(O)c3)o2)cc1,–,·,–,–,14,–,
Clc1ncnc2scc(C3COc4ccccc4O3)c12 (centres undefined),–,–,–,–,–,52,Mdm2-MdmX conf=–
Cc1ccc(NC(=O)CN2C(=O)NC(Cc3ccccc3)C2=O)cc1 (centres undefined),–,–,–,–,–,–,
CC(C)c1cccc(-c2ccc3c(c2)S(=O)(=O)c2cccc(C(=O)NCc4ccccc4Cl)c2C3=O)c1,–,–,–,·,–,89,Mdm2-MdmX conf=–
COc1c(OC)c(O)c2c(=O)c(O)c(-c3ccccc3)oc2c1OC,–,–,–,–,–,81,Mdm2-MdmX conf=–
O=C(N/N=C/c1ccco1)c1cc2ccccc2o1,–,–,–,–,–,–,
COc1ccc(OC)c(S(=O)(=O)N2CCC(C(=O)NCc3ccncc3)CC2)c1,–,–,–,–,–,–,
O=C(O)c1cc(S(=O)(=O)Nc2ccc3c(c2)OCCO3)c(Cl)cc1Cl,–,–,–,–,–,54.9,Mdm2-MdmX conf=42.4;Full FLuc ctr=66.9
COc1ccccc1NC(=O)Nc1cc(NC(=O)Nc2ccccc2OC)c(C)nc1C,–,–,–,–,–,56,Mdm2-MdmX conf=–;Full FLuc ctr=61
COc1ncnc2sc(-c3ccccc3)cc12,–,–,–,–,–,–,
c1ccc2c(Nc3nc(-c4ccncc4)nc4ccccc34)cccc2c1,–,?,–,–,–,62,Mdm2-MdmX conf=59;Full FLuc ctr=72
Oc1ccccc1C=NNC(=S)NC1CC2C=CC1C2 (centres undefined),–,·,·,·,·,·,
O=C(COC(=O)c1cccc(F)c1)Nc1ccc(Cl)cn1,–,–,–,·,–,–,
CN1CCCN(c2ncnc3scc(-c4ccc(F)cc4)c23)CC1,–,–,–,–,–,–,
COc1ccccc1NC(=S)Nc1ccc2cn[nH]c2c1,–,–,–,–,–,–,
SMILES,MPTP inh,CSC inhib,Beta apoptosis,SKKanGAS inh,GRIN3A LBD mod,Mdm2 MdmX PPI,others
CCOc1ccc(/C=C2\SC(=S)NC2=O)cc1OC,–,–,–,–,–,–,
Cc1cc(NC(=O)c2c(F)cccc2Cl)n(-c2nc3ccccc3[nH]2)n1,–,–,–,118,–,68,Mdm2-MdmX conf=–
Cc1ccc(-c2nnc(Sc3nc4ccccc4o3)c3ccccc23)cc1,–,?,–,–,–,53,Mdm2-MdmX conf=–
Cc1ccc(NC(=O)Cn2cnc([N+](=O)[O-])c2)cc1C,–,–,–,–,–,–,
Cc1ccc(NC(=O)c2cc3c(CO)cnc(C)c3oc2=Nc2cccc(C(N)=O)c2)cc1,–,–,–,–,–,77.6,Mdm2-MdmX conf=63.9;Full FLuc ctr=48.3
COc1ccc(S(=O)(=O)N2c3cc(C)ccc3OCC2C(C)(C)C)cc1 (centres undefined),–,–,–,–,–,56,Mdm2-MdmX conf=61;Full FLuc ctr=63
CCN(c1ccccc1)S(=O)(=O)c1ccc(Oc2ccc(-n3ccnc3)cc2)nc1,–,–,–,–,–,59,Mdm2-MdmX conf=58;Full FLuc ctr=63
O=Cc1ccc(O)c2ncccc12,–,·,·,–,–,56.0,Mdm2-MdmX conf=–
O=c1[nH]cnc2scc(C3COc4ccccc4O3)c12 (centres undefined),–,–,–,–,–,–,
CC(=O)Nc1nc2cc([N+](=O)[O-])ccc2s1,–,–,–,·,–,–,
Cc1cc(C)nc(NC(=S)Nc2ccc(Br)cc2Cl)c1,–,–,–,–,–,51,Mdm2-MdmX conf=–
COc1ccc(-c2cc(C(=O)N3CCN(c4cccc(C)c4C)CC3)c3ccccc3n2)cc1OC,–,–,–,–,–,74.8,Mdm2-MdmX conf=–
O=c1ccc(/C=C/c2ccccc2)nn1Cc1ccc(F)cc1,–,–,–,–,–,–,
Cc1onc(-c2c(Cl)cccc2Cl)c1C(=O)NN1CCCCCC1,–,–,·,–,–,–,
O=C(/C=C/c1ccco1)NC(=S)Nc1nc(-c2ccc(Cl)cc2)cs1,–,·,–,–,129.1,60.6,Mdm2-MdmX conf=54.2;Full FLuc ctr=67.1
O=C(N/N=C/c1ccc(OC(=O)c2ccco2)cc1)c1ccc[n+]([O-])c1,–,–,–,–,–,–,
Cc1cc(-c2nnc(SCC(=O)NC3CC3)n2C(C)C)cs1,–,–,–,–,–,–,
Cc1cc(NC(=O)C2CCCCC2)n(-c2nc3ccccc3[nH]2)n1,–,–,–,–,–,57,Mdm2-MdmX conf=43;Full FLuc ctr=68
CCOc1ccc(N(Cc2ccc(OC)cc2)C(=O)c2ccco2)cc1,–,–,–,–,–,–,
COc1ccc(C(=O)c2ccc(Br)cc2)c2ccccc12,–,–,–,–,–,52.2,Mdm2-MdmX conf=52.7;Full FLuc ctr=79.9
CC1CCCN(C(=O)Cc2cn(Cc3cccc(Cl)c3)c3ccccc23)C1 (centres undefined),–,–,–,–,–,–,
COC(=O)c1c(-c2ccccc2)csc1NC(=O)c1c(-c2ccccc2)noc1C,–,–,–,–,–,97,Mdm2-MdmX conf=95;Full FLuc ctr=53
Oc1ccccc1C1=NN(c2ccccc2)C(c2ccc(F)cc2)C1 (centres undefined),–,–,–,–,–,–,
CC1CCCC(NC(=O)CSC2=Nc3ccccc3C3CC=NN23)C1C (centres undefined),–,–,–,·,–,–,
CC(C)(C)n1nnnc1C(c1cccs1)N1CCN(c2ccccc2)CC1 (centres undefined),–,–,·,–,–,–,
CCc1cccc(NS(=O)(=O)c2c(C)nc3sc(CC)nn3c2=O)c1,–,–,–,·,–,53,Mdm2-MdmX conf=–
COc1ccc(NC(=O)COC(=O)c2ccc(S(=O)(=O)N(C)c3ccccc3OC)cc2)cc1,–,·,·,·,–,·,
